The source of these data is PubChem BioAssay (EPA / NIEHS).

Active and inactive are the calls of the source. How the source made its calls: active means hit-call score of the fitted dose curve at least 0.9, where 1 is the maximum; inactive means score below 0.9.

This assay can be described thus: ATG_PBREM_CIS: Attagene CIS-FACTORIAL HepG2 Assay for human Phenobarbital-responsive Enhancer Module (PBREM) (AID 2282955). To be noted: HepG2 PBREM cis-reporter, Attagene multiplexed transcription; actives raise or lower the signal. On the procedure: ATG_CIS is a cell-based, multiplexed-readout assay that uses HepG2, a human liver cell line, with measurements taken at 24 hours after chemical dosing in a 24-well plate.ATG_PBREM_CIS is one of 52 assay component(s) measured or calculated from the ATG_CIS assay. It is designed to make measurements of mRNA induction, a form of inducible reporter, as detected with fluorescence intensity signals by Reverse transcription polymerase chain reaction (RT-PCR) and Capillary electrophoresis technology.Data from the assay component ATG_PBREM_CIS was analyzed into 1 assay endpoint. This assay endpoint, ATG_PBREM_CIS, was analyzed with bidirectional fitting relative to DMSO as the negative control and baseline of activity. Using a type of inducible reporter, measures of mRNA for gain or loss-of-signal activity can be used to understand the reporter gene at the transcription factor-level as they relate to the gene NR1I3. Furthermore, this assay endpoint can be referred to as a primary readout, because this assay has produced multiple assay endpoints where this one serves a reporter gene function. To generalize the intended target to other relatable targets, this assay endpoint is annotated to the nuclear receptor intended target family, where the subfamily is non-steroidal.
Human liver HepG2 cells are transiently transfected with multiple reporter transcription units (MRTUs) in 6-well plates using FuGene 6 reagent (Roche; 3 ml FuGene/1 mg DNA). The MRTU constructs are regulated by a cis-regulating element (promoter). […] A major difference between the CIS and TRANS system is that in CIS activities of endogenous TFs are measured, whereas the TRANS assay evaluates changes in activities of exogenous, chimeric NR-Gal4 proteins. […] At the end of 24 hour incubation, total RNA was isolated using TriZol reagent (Invitrogen). The isolated RNA is then reverse-transcribed using oligo(dT) primer and Mo-MLV reverse transcriptase (Invitrogen) with DNAse I (Ambion) treatment for 30 min. The one-tenth of the produced cDNA was amplified by PCR using Taq DNA polymerase (Invitrogen) and two reporter sequence-specific primers. The PCR products were fluorescently labeled by primer extension with 6-arboxyfluorescein (6-FAM) 5'-labeled reporter sequence-specific primer (2 min at 95 C, 20 s at 68 C and 10 min at 72 C) and these products were digested with 5U of HpaI (New England Biolabs) for 2h at 37 C. The fragments were purified using Qiaquick PCR columns (Qiagen), analyzed on an ABI 3130xL genetic analyzer (Applied Biosystems) with peak positions identified by using a set of X-rhodamine (ROX)-labeled MapMarker1000 molecular weight standards (BioVentures). The raw capillary electrophoresis data was processed using Attagraph software (Attagene).
On to `Cc1ccc2oc(=O)ccc2c1`, for which the result was inactive.

Turning to `OC1CCCC1`, the result was inactive.

As to `COc1ccc(C(Cl)=C(c2ccc(OC)cc2)c2ccc(OC)cc2)cc1`, the outcome was inactive.

Regarding `COC(F)(F)C(F)(C(F)(F)F)C(F)(F)F`, the result was inactive.

As to `Cc1cccc(OCCOc2cccc(C)c2)c1`, the result was inactive.

In the case of `CN1C(=O)N(C)C(O)C1O` (stereo not given), the result was inactive.

In the case of `O=Cc1ccc(CO)o1`, the result was inactive.

In the case of `Nc1ccc(Oc2ccc(N)c(N)c2)cc1`, the result was inactive.

Take `Cc1ccc(N/N=c2\c(=O)cc/c(=N/Nc3ccc(S(=O)(=O)O)cc3)c2=O)c(C)c1`: the result was inactive.

`Nc1ccc(-c2ccc(F)cc2)cc1`: the outcome was inactive.

As to `O=S(=O)(O)CC(O)CCl` (stereo not given), the outcome was inactive.

In the case of `CCOC(=O)NNc1nncc2ccccc12`, the outcome was inactive.

With `COC(=O)c1cc(Cl)ccc1[N+](=O)[O-]`, the outcome was inactive.

For the molecule `CC(C)C1=CC2=CC[C@@H]3[C@](C)(CCC[C@@]3(C)C(=O)O)[C@H]2CC1`, the result was inactive.

Take `O=C1CCCN1CCO`: the outcome was inactive.

On to `CCN(CC#N)c1cccc(C)c1`, for which the result was inactive.

Regarding `O=C(Nc1ccccc1SSc1ccccc1NC(=O)c1ccccc1)c1ccccc1`, the result was inactive.

Consider `CCCCCCCCCCCCCCCCCC#N`, for which the result was inactive.

Take `NC(CO)(CO)CO`: the result was inactive.

With `CCCCC(CC)COCC1CO1` (stereo not given), the result was inactive.

In the case of `Cc1ccc(C(C)c2ccc(C)c(C)c2)cc1C`, the outcome was inactive.

Turning to `Cc1cc(C)c(C(=O)O)c(C)c1`, the result was inactive.

On to `Cc1cc(C)c(C)c(O)c1`, for which the outcome was inactive.

Turning to `O=Nc1ccc(O)cc1`, the outcome was inactive.

`CC(C)(C)C(=O)CCc1ccc(Cl)cc1`: the outcome was inactive.

Take `O=C1c2cccc(O)c2C(=O)c2c(O)cc(CO)cc21`: the result was inactive.

As for `Nc1ccc2cc3ccccc3cc2c1`, the outcome was inactive.

Turning to `CC(C)(c1cc(Br)c(OCCO)c(Br)c1)c1cc(Br)c(OCCO)c(Br)c1`, the result was inactive.

Regarding `O=c1c2ccccc2oc2ccccc12`, the result was inactive.

Take `CC/C=C\C/C=C\C/C=C\CCCCCCCC(=O)O`: the result was inactive.

As to `COC(=O)C1=C(C)NC(C)=C(C(=O)OCC(C)C)C1c1ccccc1[N+](=O)[O-]` (stereo not given), the outcome was inactive.

Consider `CCOCC(=O)O`, for which the result was inactive.

Regarding `SCCc1cnccn1`, the outcome was inactive.

With `c1cc(C(c2ccc(OCC3CO3)cc2)C(c2ccc(OCC3CO3)cc2)c2ccc(OCC3CO3)cc2)ccc1OCC1CO1` (stereo not given), the outcome was inactive.

Turning to `OC1OCCOC1O` (stereo not given), the result was inactive.

As for `Cc1cc(=O)n(-c2ccccc2)n1C`, the outcome was inactive.

`CCCCCCCCCCCSCC(=O)O`: the result was inactive.

As for `COc1ccc(NC(C)=O)cc1N`, the result was inactive.

Take `O=C(C=Cc1ccccc1)OCc1ccccc1`: the outcome was inactive.

As for `Cc1c(C)c([N+](=O)[O-])c(C(C)(C)C)c([N+](=O)[O-])c1C`, the result was inactive.
